Screens from PubChem BioAssay.
HSP90 inh – inhibitors of HSP90 luciferase refolding in rabbit reticulocyte lysate. luciferase refolding luminescence, 3 h. inhibition, % at 5.6 µM. 290,000 compounds, 0.91% hits. AID 1789;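 active means inhibition above the screen-wide mean plus 3 SD, computed separately per campaign, cut at about 16% in these data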;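 further: inhibitors lower the luminescence because luciferase stays unfolded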
TWEAK Fn14 block – inhibitors of TWEAK-Fn14 interaction signaling. AID 1159606. TWEAK-stimulated Fn14 reporter cells, luciferase luminescence, 8 h. 360,000 compounds, 2% hits. inhibition, % at 10 µM; in the data active means inhibition above about 50%
HSF1 activator – increases HSF-1 driven luciferase reporter signal. activation, % at 9 µM. 300,000 compounds, 1.7% hits. NIH3T3-HGL HSF-1 luciferase reporter, MG132, 8 h; 100% = twice DMSO control signal;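 active means mean replicate activation of at least 50% with a set share of replicates each reaching 50%; inconclusive means only one of those two conditions met; inactive means mean below 50% and too few replicates reaching it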
HSF1 inh – HSF1 inhibition. NIH3T3-HGL HSE-luciferase, MG132-induced, luminescence 8 h; stronger effect = lower value. activity change, negative = inhibition, % at 7.5 µM (by protocol). 300,000 compounds, 0.77% hits;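 active means more than half of replicate wells show activity change below -50%, luminescence cut by over half; inconclusive means some wells, but at most half, below -50%; inactive means no replicate well below -50%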;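 further: luciferase reports HSF-1 transcriptional activity via heat shock element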
EBV LMP1 NFkB – reduces LMP1-driven NF-kappaB luciferase signal. LMP1-induced NF-kappaB luciferase reporter cells, luminescence. inhibition, % at 12.5 µM. 350,000 compounds, 0.69% hits. AID 504558; in the data active means inhibition above about 41%; inconclusive means no clear call, values can overlap the other calls
TROY signal inh – TROY signaling inhibition; Q293 LMP1-TROYcd NF-kB luciferase reporter, 4 h; inhibition, % at 10 µM; 360,000 compounds, 0.98% hits; AID 1347056;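 active means compounds whose plate-normalised and pattern-corrected inhibition of the luciferase reporter signal at the single screening dose is 50% or more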
A number is an active result; - = inactive; ? = inconclusive; . = no result shown. Rows were chosen to be rich in hits. Some 4.7% of all compounds tested hit in one or more screens of this group.

SMILES	HSP90 inh	TWEAK Fn14 block	HSF1 activator	HSF1 inh	EBV LMP1 NFkB	TROY signal inh
CCOC(=O)c1cnn(-c2ccccc2)c1-n1cccc1	-	-	-	-74	-	-
Cc1cccc(CS(=O)(=O)c2ncc(Cl)c(C(=O)NCc3ccc4c(c3)OCO4)n2)c1	-	89.1	317.2	-	-	69.3
O=C(O)c1ccc(CSc2nc3ccccc3[nH]2)cc1	-	-	-	-	-	-
O=S(=O)(c1cccs1)N1CCN(CC(O)COc2cc(Cl)ccc2Cl)CC1 (stereo not given)	-	-	.	.	-	52
Cc1ccc(NC(=S)Nc2cccc3ccccc23)cc1	-	-	-	-79.9	-	66.0
Oc1ccc(C2C[C@H]3CC[C@@H]2C3)cc1O (stereo not given in full)	-	-	89.7	-	-	-
Cc1cc(NC(=O)CSc2nc3c(cc2C#N)CCCC3)no1	-	-	70.8	-	-	-
O=C(c1ccccc1F)N1CCC2CC1c1cc(N3CCCCC3)ccc12 (stereo not given)	.	-	.	.	-	-
CSc1nnc(-c2ccccc2N=Cc2c(C)[nH]n(-c3ccc4ccccc4c3)c2=O)c(=O)[nH]1	-	-	-	-	-	-
CC(=O)Nc1ccc(-c2ccnc(-c3ccc(NC(C)=O)cc3)n2)cc1	-	62	-	-	-	-
O=[N+]([O-])c1ccc2c(c1)C(=NO)c1cc(Cl)c(Cl)cc1-2	.	-	.	.	-	-
O=C(Nc1nc(-c2ccc3c(c2)OCCO3)cs1)c1ccc(Br)o1	.	-	.	.	-	54.7
O=C(/C=C/c1ccccc1Cl)OCC(=O)N1CCc2ccccc21	.	-	.	.	-	-
O=C1NC(=S)SC1=Cc1ccccc1Cl	.	-	.	.	-	-
O=c1cc(-c2ccccc2Cl)oc2c([N+](=O)[O-])c(O)cc(O)c12	-	96.2	-	-	-	51.5
Cc1ccc(NC(=O)c2cc(NC(=O)c3ccco3)ccc2N2CCCCC2)cc1	-	-	-	-	-	-
CC(C)c1ccc2[nH]c(O)c(N=NC(=O)c3cccc(S(=O)(=O)N4CCCCC4)c3)c2c1	-	55	-	-	-	-
CC1(C(=O)NCCC#N)CCN1C(=O)Cc1ccc(-c2ccccc2)cc1 (stereo not given)	.	-	.	.	.	-
COc1ccc(N2C(=O)c3ccccc3S2(=O)=O)cc1	-	-	-	-	-	-
O=C(Cc1cccs1)NCc1ccccc1Br	-	-	94	-	-	-
COc1ccc(C(=O)NNC(=O)c2ccccn2)cc1	75	102	-	-68	-	87
COc1ccc2[nH]c3c(c2c1)CC(C)NC3=O (stereo not given)	-	71	-	-	-	-
Cc1nnc(NCc2cccc(Cl)c2)c2ccccc12	-	-	-	-	-	-
CCc1nc2c(OCc3ccc(Cl)cc3)cccn2c1N(C=O)Cc1ccccc1	.	-	.	.	.	-
CC(C)C[C@@H]1Cc2[nH]c(=S)[nH]c(=O)c2[C@H](C)O1	.	-	.	.	.	-
SMILES	HSP90 inh	TWEAK Fn14 block	HSF1 activator	HSF1 inh	EBV LMP1 NFkB	TROY signal inh
CCOC(=O)Nc1ccc2c(c1)N(C(=O)CN(CC)CC)c1ccccc1C=C2	-	-	74	-	-	-
COc1ccc(NC(=O)CN2C(=O)NC3(CCCC3)C2=O)c(OC)c1	-	81	-	-	-	-
Cc1ccc(S(=O)(=O)Nc2cccc3ncccc23)s1	-	108	108	-	-	85
O=C(NCCN1CCOCC1)c1cc2ccccc2oc1=O	-	-	-	-	-	-
CCc1nc(NCC2CCCO2)c2oc3ccccc3c2n1 (stereo not given)	-	87	-	-	-	.
O=[N+]([O-])c1ccc(NC(=S)NCCc2ccc(Cl)cc2)cc1	-	60	-	-	-	57
CCC(=O)Nc1c(S(=O)(=O)c2ccccc2)c2nc3ccccc3nc2n1C(C)c1ccccc1 (stereo not given)	-	50	83	-	-	73
COc1cc(/C=C2/CCC/C(=C\c3cc(O)c(OC)c(Cl)c3)C2=O)cc(Cl)c1O	-	-	204.1	-	-	57.8
COCc1ccc(O)c2ncccc12	-	78.6	-	-	-	.
O=C(CSc1cccs1)Nc1cccc2ccccc12	-	-	63	-	-	-
Cc1c(C(=O)Nc2ccccc2)sc2nc(-c3ccccc3)cn12	-	-	54.7	-	-	-
O=C(Nc1ccc2c(c1)OCCO2)C1CCCN1C(=O)Nc1ccc(F)cc1 (stereo not given)	-	59.5	-	-	-	-
COc1cc(/C=C2\SC(N)=NC2=O)cc(Cl)c1O	-	-	-	-	-	-
COc1cc(O)c(CC=C(C)C)c(O)c1C(=O)CCc1ccc(O)cc1	.	81.2	-	-	-	70.8
Cc1onc(-c2ccccc2)c1NC(=O)N(CCC#N)Cc1ccccc1	-	-	58.3	-	-	-
C[C@H]1CN([C@@H](C)CO)S(=O)(=O)c2ccc(C#Cc3cccnc3)cc2O[C@@H]1CN(C)C(=O)Nc1ccc2c(c1)OCO2	.	-	.	.	-	-
CCCS(=O)(=O)NC(=O)C1(C)CCCN(C(=O)c2ccccc2C(F)(F)F)C1 (stereo not given)	.	-	.	.	.	-
CCOC(=O)C1CCCN(C(=O)c2oc3ccccc3c2C)CC1 (stereo not given)	.	-	.	.	.	-
COc1ccc(C(=O)NCCSc2ccccc2)cc1	-	60.7	-	-	-	-
CCOC(=O)CN1C=C(c2ccc3ccccc3n2)C(C[N+](=O)[O-])c2ccccc21 (stereo not given)	-	-	93.8	-	-	-
N#Cc1c(-c2ccc(Cl)cc2)c(-c2ccc(Cl)cc2)nn(CCOC(=O)CCC(=O)O)c1=O	.	-	.	.	-	-
COc1ccc(CCNC(=O)COC(=O)C23CC4CC(CC(Br)(C4)C2)C3)cc1	-	70	-	-	-	-
CSc1ccc(CNC(=O)C2(C)CCCN2CC(C)C)cc1 (stereo not given)	.	-	.	.	.	-
COc1ccc(NC(=O)N(C)C[C@H]2OCCCC[C@@H](C)Oc3ccc(N(C)C)cc3C(=O)N([C@H](C)CO)C[C@@H]2C)cc1	.	-	.	.	-	-
CC(=O)N(C(C)=O)c1ccc2c(c1)OCCO2	.	-	.	.	-	-
SMILES	HSP90 inh	TWEAK Fn14 block	HSF1 activator	HSF1 inh	EBV LMP1 NFkB	TROY signal inh
COc1cc2c3c(cccc3c1)C(=O)N(CCN1CCCC1)C2=O	.	-	.	.	-	-
C(=C\c1ccccn1)/c1ccncc1	-	-	-	-	-	-
COc1cc(F)ccc1-c1csc(C(C)(O)c2ccc(F)c(F)c2)n1 (stereo not given)	.	-	.	.	.	-
CCC(=O)N1CCCC(C)(C(=O)Nc2ccc3oc(CC)nc3c2)C1 (stereo not given)	.	-	.	.	.	-
COc1ccc(/C=C/c2nc(N)nc(-c3ccccc3O)n2)cc1	-	-	-	-	-	-
CCCCCN(C(=O)CCC(=O)OC(C)C(=O)Nc1ccccc1C)c1c(N)n(CCCC)c(=O)[nH]c1=O (stereo not given)	.	-	.	.	-	-
O=S1(=O)CC(N2CCN(CC3CC3)CC2)CN1Cc1cn(Cc2ccccc2C(F)(F)F)nn1 (stereo not given)	.	-	.	.	.	-
CC1CCN(CC(=O)Nc2ccc(S(=O)(=O)N3CCC(C)CC3)cc2)CC1	-	-	-	-	-	-
OC(c1cccc(CN2CCCCC2)c1)c1ncc(-c2cccc3ccccc23)[nH]1 (stereo not given)	.	-	.	.	.	-
